ELG1 repair inh: inhibitors of ELG1-dependent DNA repair in HEK293T cells. AID 504467. HEK293T ELG1-luciferase reporter, luminescence, 16 h; DNA damage induced by 5-fluorouridine. 330,000 compounds, 2.3% hits. Potency, µM (series often up to 46.1 µM), for inactives: top-dose activity change, negative = inhibition, most hits filed as inhibitors; also: nearly all actives have a fitted effect of over 55% in size
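HEK293T cells expressing luciferase-tagged ELG1 (2,000/well) received 5-Fluorouridine plus compound or DMSO for 16 hr at 37 °C. Luciferase was read by ONE-Glo luminescence after 30 min at room temperature.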
TDP1 cell noCPT: qHTS for Inhibitors of human tyrosyl-DNA phosphodiesterase 1 (TDP1): qHTS in cells in absence of CPT. DT40 Tdp1-/- hTDP1 cells, no CPT, ATP luminescence, 48 h. 420,000 compounds, 15% hits. Potency, µM (highest dose often 46.2 µM), for inactives: at the highest dose activity change, negative = growth inhibition, hits mostly inhibitors; also: nearly all actives have a fitted effect of over 55% in size
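Readout: luminescence from CellTiter-Glo after 30 min in the dark at RT. Cells: DT40 Tdp1-/- with stable hTDP1, 400/well. Exposure: compounds alone, ≥48 hr, 37 °C.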
RORg inh: blocks mouse ROR gamma transcriptional activity | Potency, µM (top dose mostly 53.6 µM), for the others: top-dose activity change, negative = inhibition, actives largely listed as inhibitors | P51450 | Drosophila S2 Gal4-RORgamma UAS-luciferase reporter, 20 h | 310,000 compounds, 5.4% hits; also: nearly all actives have a fitted effect of over 60% in size
Target sequence (P51450 whole entry, looked up, the tested form may be a part): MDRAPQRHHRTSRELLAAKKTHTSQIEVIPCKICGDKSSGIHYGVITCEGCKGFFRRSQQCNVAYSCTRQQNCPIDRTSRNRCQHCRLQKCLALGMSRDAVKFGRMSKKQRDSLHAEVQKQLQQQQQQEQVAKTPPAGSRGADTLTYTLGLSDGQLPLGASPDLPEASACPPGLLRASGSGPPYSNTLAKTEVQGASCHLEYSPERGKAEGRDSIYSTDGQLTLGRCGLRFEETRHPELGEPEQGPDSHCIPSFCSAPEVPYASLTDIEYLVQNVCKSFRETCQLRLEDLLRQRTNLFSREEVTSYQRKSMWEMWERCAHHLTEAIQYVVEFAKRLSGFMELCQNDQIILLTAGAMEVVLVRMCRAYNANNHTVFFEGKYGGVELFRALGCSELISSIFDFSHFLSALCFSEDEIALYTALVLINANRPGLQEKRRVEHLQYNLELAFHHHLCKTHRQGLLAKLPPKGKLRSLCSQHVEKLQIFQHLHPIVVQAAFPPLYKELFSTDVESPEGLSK
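Compounds are pin-transferred onto Drosophila Schneider cells expressing a copper-inducible Gal4–ROR gamma transactivation domain fusion. After 1 hr, copper sulfate is added to 700 uM final; luciferase is read 20 hr later.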
VP16 counter: Gal4-VP16 reporter inhibition counter-screen; Drosophila S2 Gal4-VP16 UAS-luciferase, luminescence, 20 h; Potency, µM (top dose mostly 53.6 µM), for inactives: top-dose activity, negative = inhibition, hits mostly inhibitors; 310,000 compounds, 3.5% hits;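 also: Gal4-VP16 expression switched on by copper sulfate through the metallothionein promoter; nearly all actives have a fitted effect of over 50% in size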
DT40 TDP1 CPT: DT40-hTDP1 cell growth loss with CPT; chicken DT40 Tdp1-/-;hTDP1 cells + 20 nM CPT, ATP luminescence, 48 h; Potency, µM (series often up to 46.2 µM), for the others: at the top dose activity change, negative = growth inhibition, hits mostly inhibitors; 420,000 compounds, 12% hits; also: nearly all actives have a fitted effect of over 55% in size
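Chicken DT40 Tdp1-/- cells complemented with human TDP1, 400 cells/well, exposed to compounds plus 20 nM camptothecin for at least 48 h at 37 C; viability read as ATP content by CellTiter-Glo luminescence.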
12-LOX inh: blocks human arachidonate 12S-lipoxygenase | 580,000 compounds, 1.1% hits | P18054 | purified 12hLO, xylenol orange hydroperoxide absorbance | AID 1671190 | Potency, µM (top dose mostly 108 µM), for inactives: top-dose activity change, negative = inhibition, hits mostly inhibitors
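Purified human 12hLO at 150 nM in 25 mM Hepes, 0.01% Triton X-100, pH 7.0, preincubated 15 min at room temperature with compound. Reaction started with 40 uM arachidonic acid, 30 min at room temperature. Hydroperoxide measured by Fe-xylenol orange, 573/405 nm absorbance ratio.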
The depositor's hits bear a star; i = inactive; ? = inconclusive; . = no result given; [ ] = another dose, or the depositor's remark. Sampled rows, rich in hits. Any-hit rate of the full collection: about 15%. Calls follow the shape of the dose curve; as a rule, active = well fitted curve in the direction sought with a large enough effect; inconclusive = small, poorly fitted or top-dose-only effect, or another doubt; inactive = no such curve, though single readings can be large; an effect the other way counts as inactive or inconclusive. % is scaled to controls: 0 for no effect and ±100 for the full control effect; potency is read from the fitted curve at half-maximal effect.

SMILES	ELG1 repair inh	TDP1 cell noCPT	RORg inh	VP16 counter	DT40 TDP1 CPT	12-LOX inh
CCn1ncc(N2CCC(NC(=O)Cc3ccccc3F)CC2)cc1=O	.	.	.	.	.	13%
CCCOc1ccc(NC(=O)CC2C(=O)N(c3cccc(OC)c3)C(=O)N2Cc2cccs2)cc1 (stereo not drawn)	.	21µM*	.	.	?	-29%
COCCNC(=O)C1(C)CCCN(Cc2cc(-c3ccccc3)n(C)n2)C1 (stereo not drawn)	.	?	.	.	?	-3%
CN(C)c1ccc(-c2cccc3nccn23)cc1	.	15µM*	.	.	?	-25%
CCOc1cc(C2NC(=S)NC(C)=C2C(=O)Nc2ccccc2)ccc1O (stereo not drawn)	-6%	-11%	-2%	-8%	1%	?
O=C(O)COc1ccc2ccccc2c1	.	.	-3%	-5%	.	.
Cc1cc(C)c2nc(N(Cc3cccnc3)C(=O)c3ccc(S(=O)(=O)N(C)C)cc3)sc2c1	.	18µM*	.	.	?	-3%
Cc1cc(NCC(c2ccccc2)c2ccccc2)n2ncnc2n1	-3%	?	7%	-17%	?	-5%
CCCCCCNC(=O)O[C@H]1Cn2c(=O)ccc(=O)n2[C@@H]2CN(S(=O)(=O)c3ccc(C)cc3)C[C@]12O	.	3.7µM*	.	.	4.6µM*	?
NS(=O)(=O)c1cccc(NC(=O)c2cccs2)c1	-4%	?	30%	3%	21µM*	-1%
C/C(=N\NC(=O)c1nnn(-c2nonc2N)c1CN(C)c1ccccc1)c1ccccc1O	?	6.5µM*	1.6µM*	4µM*	8.2µM*	-1%
COc1ccc(Nc2cc(C(=O)NCc3ccco3)c3ccccc3n2)c(OC)c1	?	23µM*	?	-1%	?	-9%
CCc1nnc(NC(=O)c2nc(S(=O)(=O)Cc3ccc(C)cc3)ncc2Cl)s1	?	21µM*	16µM*	11µM*	16µM*	1%
CCCCC#Cc1cncc(C(=O)N/N=C/c2cccc(OC)c2)c1	?	-21%	11µM*	?	-18%	i
CCS(=O)(=O)N1Cc2cc(C(=O)NCC3CC3)nc(-c3cccc(-c4cccnc4)c3)c2[C@@H]1CCO	.	26µM*	.	.	?	18%
COc1ccc(-c2ccc3oc(-c4ccsc4)c(-c4ccc(OC)cc4)c3c2)cc1	.	-22%	.	.	-21%	-6%
CCOC(=O)c1[nH]cnc1C(=O)Nc1ccc(C)cc1	5%	-28%	13µM*	?	-2%	204%
COc1ccc(-c2ccc(=O)n(CC(=O)N3CCCC3)n2)c(F)c1	.	.	.	.	.	38%
CC1CCN(c2oc(-c3cccs3)nc2S(=O)(=O)c2ccccc2)CC1	.	21µM*	.	.	?	-18%
Cc1ccc2c(c1)c1c(n2CC(O)Cn2c(C)nc3ccccc32)CCCC1 (stereo not drawn)	6%	?	1.6µM*	-24%	23µM*	?
CC(C)(C)C1CCc2nc(NC(=O)COc3ccccc3[N+](=O)[O-])sc2C1 (stereo not drawn)	.	?	.	.	16µM*	-10%
O=C(NNC(=O)c1ccccc1Cl)c1ccccc1Cl	17%	-1%	-21%	-1%	-2%	121%
CC(C)C1C(=O)N(Cc2cn(Cc3ccco3)nn2)CCS(=O)(=O)N1Cc1ccc(-c2cccc(N(C)C)c2)cc1 (stereo not drawn)	.	16µM*	.	.	?	-37%
CCNc1nccc(N2CCC(CC(=O)NCc3ccccc3F)CC2)n1	.	.	.	.	.	-5%
COc1ccc(Nc2sc(C(=O)Nc3cccc(Cl)c3)c(N)c2C(=O)Nc2ccccc2OC)cc1	-17%	.	?	?	.	.
SMILES	ELG1 repair inh	TDP1 cell noCPT	RORg inh	VP16 counter	DT40 TDP1 CPT	12-LOX inh
CCC(CC)C(=O)Nc1nn2c(CC(C)C)nnc2s1	.	.	.	.	.	16µM*
CN(C(=O)CSc1nc2ccccc2c(=O)n1CCc1cccs1)c1ccccc1	.	.	.	.	.	0%
C[n+]1c(/C=C/c2ccc(O)cc2)ccc2ccccc21	8%	18µM*	6%	-4%	?	35µM*
S=C(NCc1ccco1)Nc1cccc(Cl)c1	-3%	?	1.8µM*	7.1µM*	-12%	?
COc1ccc(CCNS(=O)(=O)c2ccc(F)c(C(=O)Nc3ccc(Cl)cc3)c2)cc1OC	.	21µM*	.	.	29µM*	-18%
CC1=CC(C)(C)NC(=S)N1CCO	.	-32%	.	.	-10%	-5%
COc1ccc(C(=O)N2CCCC2(C)C(=O)O)cc1C(F)(F)F (stereo not drawn)	.	-1%	.	.	-18%	1%
O=C(c1ccoc1)N1CCc2onc(C(c3ccccc3)c3ccccc3)c2C1	.	.	.	.	.	-2%
C(=C\c1ccccc1)/CN1CCN(Cc2cc3n(n2)CCCNC3)CC1	.	.	.	.	.	48%
CC(C)C(=O)NC(c1ccccc1Cl)c1c(O)ccc2ccccc12 (stereo not drawn)	-8%	-27%	21%	-7%	?	-28%
CN1C(=O)COc2ccc(C(=O)c3oc4ccccc4c3-c3cnc4c(c3)COc3ccccc3-4)cc21	9.2µM*	.	?	1%	.	.
Cc1ccsc1/C=C1\Oc2cc(OC(=O)c3cccs3)ccc2C1=O	.	.	.	.	.	-11%
Cc1ccc(-c2cnc(CCC(=O)NCc3ccc(OCC(F)(F)F)cc3)o2)cc1	.	.	.	.	.	3%
COc1ccccc1N1CCN(C(=O)c2onc(C)c2Cl)CC1	3%	?	-18%	5%	?	50%
CCCCN(CC)S(=O)(=O)c1ccc(C(=O)Nc2nnc(CSC)o2)cc1	?	15µM*	0.71µM*	1µM*	?	0%
COc1ccccc1NC(CC(=O)c1ccccc1)C(=O)OCC(=O)c1ccc(Cl)cc1 (stereo not drawn)	.	.	.	.	.	11%
CCCCCn1c(=O)c2ccccc2n2c(=S)[nH]nc12	-7%	?	7.1µM*	?	-17%	45µM*
Cc1cc(F)ccc1C(O)c1ncc(-c2ccc(Oc3ccccc3)cc2)[nH]1 (stereo not drawn)	.	?	.	.	21µM*	?
CCCOc1ccc(-c2nc(C#N)c(NCc3ccccc3Cl)o2)cc1	.	.	.	.	.	50%
CCOC(=O)c1cn[nH]c1NC(=S)Nc1ccc(OC)cc1	?	?	24%	-9%	?	?
